Laboratory results taken from PubChem BioAssay (NCI).
Compounds without any hit were thinned out: in the full panel of roughly 83,000, 20% have a hit.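 Percent growth is the endpoint: 0 to 100 indicates growth inhibition (40 means 60% inhibition), 0 means no net growth, and negative values indicate cell death.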 Unmarked numbers belong to inactive results. Activity calls are given as the source filed them. The calls were made as follows: active = growth percent below 10; inactive = the rest.

Tested on: MDA-MB-468 breast
Test: NCI-60 one-dose screen, 48 h (100 = growth as untreated, 0 = no growth, -100 = all killed)
Details: 10 µM unless noted

| Compound | growth |
| --- | --- |
| CNC1(C#N)CCN(Cc2ccccc2)CC1 | 85.6% |
| O=C1c2cc([N+](=O)[O-])ccc2-c2cc(Cl)c(NC(=O)C(F)(F)F)cc21 | -17.9% (active) |
| CC(=O)Oc1ccccc1C(=O)Nc1ncc([N+](=O)[O-])s1 | 36.9% |
| COc1cc(NC(=O)CCSc2nc3ccccc3c(=O)n2Cc2ccccc2)cc(OC)c1OC | 93.3% |
| COc1ccccc1NC(=O)c1sc2nc3c(cc2c1N)C(=O)CCC3 | 23.4% |
| Cc1ccc2nc(C)c(-c3nnc(SCc4ccc(C#N)cc4)o3)n2c1 | 87.5% |
| Cc1ccc2c(c1)C(=O)C(c1c(-c3[nH]c(=O)c4ccc(C)cc4c3O)c(O)c3ccccc3c1O)=NC2=O | -23.1% (active) |
| COc1ccc2c(c1)CC=C1[C@@H]2CC[C@]2(C)C(=O)/C(=N/O)C[C@@H]12 | 63.2% |
| CCOC(=O)c1nc(Nc2cc(C)[nH]n2)c2ccccc2n1 | 54.9% |
| CC1(C)CC(=O)c2c(nc3ccc(Cl)cc3c2-c2ccccc2)C1 | 92% |
| O=C(O)/C(=C/c1ccc(O)cc1)c1ccccc1 | 96.9% |
| CC(C)=NNc1ccccn1 | 12.9% |
| C=C(C)[C@@H]1CC[C@]2(C)[C@H](CC=C3[C@@H]4[C@@H](C)[C@H](C)CC[C@]4(C(N)=O)CC[C@]32C)[C@@]1(C)CCC#N | 0.182% [100 µM] (active) |
| COc1ccc(C(=O)c2cc(OC)c(C)c(OC)c2)cc1OC(=O)CCl | 38.3% |
| CC(=O)c1ccc2c(c1)c1ccccc1n2C | 79.5% |
| COc1ccc(-c2csc(NC(=O)N3CCN(c4cc5c(cc4F)c(=O)c(C(=O)O)cn5C4CC4)CC3)n2)cc1 | -2.96% (active) |
| Nc1n[nH]c2cc(F)c([C@@H]3Nc4ccc5[nH]ncc5c4[C@H]4C5CCC(C5)[C@@H]34)cc12 (some centres undefined) | -11.7% (active) |
| COc1cc(C2C=C(c3ccc(Cl)c(Cl)c3)N=C3SC(C)=CN32)cc(OC)c1OC (centres undefined) | 62.5% |
| Cc1cc2nc(CO)[nH]c2cc1C | 135% |
| CC(C)C[C@H](NC(=O)Cn1ccc2ccccc2c1=O)B(O)O | 0.399% (active) |

| Compound | growth |
| --- | --- |
| COc1ccc(-c2ccc(-c3ccc(C(=N)N)s3)s2)cc1 | -75.9% (active) |
| CCCCn1c(-c2ccc(-c3nc(-c4ccc(Cl)cc4)no3)cc2)nc(-c2ccccc2)c1-c1ccccc1 | 106% |
| Cc1cc(=O)n2nnc3c4ccccc4ccc3n12 | 15.5% |
| COc1ccc(C2=NN(C=O)C(c3ccc(OS(=O)(=O)c4ccc(C)cc4)c(OC)c3)C2)cc1 (centres undefined) | 18.1% |
| O=C(NNC(=S)Nc1ccccc1)c1cc2ccc1CCc1ccc(cc1)CC2 | 67% |
| COC1=CC(c2ccc[nH]2)=N/C1=C\c1[nH]c(C)c(C(=O)CCCCC(=O)Nc2ccccc2)c1C | -10.7% (active) |
| O=C1c2c(c3c4cc(Br)ccc4[nH]c3c3ccc4ccccc4c23)C(=O)N1CCN1CCCCC1 | 15% |
| CCN(CC)CCN1C(=O)c2c(c(C)c3c(oc4cc(O)ccc43)c2C)C1=O | 96.3% |
| Clc1ccc(-c2nc(C(Cl)Cl)nc3cc(-c4ccccc4)nn23)cc1 | -33.8% (active) |
| CC/C=C\C/C=C\C[C@H](O)C/C=C1/C(=O)C=C[C@H]1C/C=C\CCC(=O)OC | 28.3% [8.25 µM] |
| COc1ccc(-c2cs/c(=N\N=C\c3ccc(O)cc3O)n2/N=C/c2ccc(O)cc2O)cc1 | -23.3% (active) |
| CSc1cccc([N+](=O)[O-])c1 | 94.1% |
| Brc1ccsc1Br | 103% |
| FC(F)(F)c1ccc(-c2cnc(-c3nn[nH]n3)nc2NC2CCCCCC2)cc1 | 68.5% [50 µM] |
| N/C(=N\c1nc2ccccc2s1)NC(=O)Nc1cccc(Cl)c1 | 35.5% |
| CC(C)C1=NOC(=O)C1=Cc1cn(-c2ccccc2)nc1-c1ccc(F)cc1 | 73.4% |
| C=C(c1ccc(C(=O)O)cn1)c1cc2c(cc1C)C(C)(C)CCC2(C)C | 91.5% |
| CN(C)c1ccc(-c2cc(-c3c[nH]c4ccccc34)nc(N)c2C#N)cc1 | 39.7% |
| CC(C)n1cc(C2=C(c3cccc4ccccc34)C(=O)NC2=O)c2cc(Br)ccc21 | 44.4% |
